For 20 compounds, growth inhibition, inhibition and outcome results are on record in PubChem BioAssay.

Unmarked numbers belong to inactive results. For some of these results: Entries with a potency or affinity are not part of this list. The source made the active and inactive calls. Unless noted, no rule for the calls is given here.

Assay [1] can be described thus: antimalarial activity against Dd2 strain (AID 2302;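 active = growth inhibition above 50% at the single 2 µM test dose, taken to imply half-maximal potency below 2 µM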;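 also: 0% = DMSO untreated growth and 100% = chloroquine plus artemisinin killed control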). As to conditions: P. falciparum Dd2 in RBCs, LDH growth readout, 72 h; at 2 µM; active compounds read high.
Assay [2] can be described thus: human hepatoma cell viability loss – ATP luminescence, cytotoxicity control for P. falciparum antimalarial project, primary screen (AID 2303;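 active = inhibition above 50%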;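 also: 0% = DMSO wells and 100% = digitonin-killed cells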). As to conditions: HepG2 viability, 24-48 h, at 10 µM, active compounds read high.
Assay [3] has as its target L-lactate dehydrogenase (Plasmodium falciparum (isolate CDC / Honduras)) (UniProt Q27743). As to the kind of experiment: PfLDH activity inhibition – cell lysate, 3D7 strain, counter-screen for P. falciparum growth inhibition project (AID 2304).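 Also: 0% = vehicle and 100% = reference inhibitor.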 As to conditions: P. falciparum 3D7 crude extract, LDH APAD/NBT absorbance; at 2 µM; active compounds read high.
Assay [4] is described as follows: inhibition of 3D7 malaria parasite growth – strain 3D7 (AID 2306).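 Also: 0% = DMSO wells and 100% = chloroquine plus artemisinin control wells.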 As to conditions: P. falciparum 3D7 erythrocytic growth, LDH absorbance, 72 h; at 2 µM; active compounds read high.
Assay [5] deals with Calcium-dependent protein kinase 1 (Plasmodium falciparum (isolate 3D7)) (UniProt P62344). The assay can be described thus: PfCDPK1 kinase inhibitors, biochemical, TCAMS library (AID 1159585; cut-off not given, nearly all actives have IC50 up to about 0.98 µM;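 also: inhibitors leave more ATP so luminescence rises with inhibition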). As to conditions: recombinant PfCDPK1, Kinase-Glo ATP depletion luminescence.
Chain of Calcium-dependent protein kinase 1 (Plasmodium falciparum (isolate 3D7)) (P62344 whole entry, looked up): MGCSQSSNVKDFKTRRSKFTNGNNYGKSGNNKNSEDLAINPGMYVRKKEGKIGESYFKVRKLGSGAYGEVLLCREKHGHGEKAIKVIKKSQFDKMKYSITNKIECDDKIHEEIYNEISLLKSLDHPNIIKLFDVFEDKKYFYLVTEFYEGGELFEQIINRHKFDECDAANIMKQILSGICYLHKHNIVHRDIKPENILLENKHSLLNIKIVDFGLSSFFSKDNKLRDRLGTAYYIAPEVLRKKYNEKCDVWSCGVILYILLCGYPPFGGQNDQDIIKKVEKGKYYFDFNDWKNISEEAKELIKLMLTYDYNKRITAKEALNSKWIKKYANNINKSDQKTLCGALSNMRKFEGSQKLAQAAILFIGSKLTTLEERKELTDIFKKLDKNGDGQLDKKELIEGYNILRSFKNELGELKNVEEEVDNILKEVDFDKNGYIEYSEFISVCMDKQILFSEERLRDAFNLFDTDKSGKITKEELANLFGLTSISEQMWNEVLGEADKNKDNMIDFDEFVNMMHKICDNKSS
In assay [6] the target is Plasmodium falciparum protein kinase 6 (PK6, PF3D7_1337100) (UniProt Q8IDW1). The assay can be described thus: PfPK6 kinase inhibitors, biochemical, TCAMS library (AID 1159586). As to conditions: recombinant PfPK6, Kinase-Glo ATP depletion luminescence.
Chain of Plasmodium falciparum protein kinase 6 (PK6, PF3D7_1337100) (Q8IDW1 1-305): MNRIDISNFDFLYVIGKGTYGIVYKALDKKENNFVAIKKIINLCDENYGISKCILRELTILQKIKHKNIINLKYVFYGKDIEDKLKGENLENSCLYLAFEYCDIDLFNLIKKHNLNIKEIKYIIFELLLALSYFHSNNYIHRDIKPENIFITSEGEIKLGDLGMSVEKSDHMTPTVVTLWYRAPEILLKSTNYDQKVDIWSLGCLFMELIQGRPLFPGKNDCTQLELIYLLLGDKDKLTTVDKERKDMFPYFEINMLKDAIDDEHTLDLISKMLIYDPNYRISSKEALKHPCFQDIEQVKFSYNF
Assay [7] deals with Protein kinase 7 (PK7), Plasmodium falciparum 3D7 (PF3D7_0213400) (UniProt Q7YTF7). As to the kind of experiment: inhibition of Plasmodium PK7 catalytic activity – biochemical, TCAMS antimalarial set, Kinase-Glo luminescence (AID 1159587). As to conditions: recombinant PfPK7, Kinase-Glo ATP depletion luminescence.
Chain of Protein kinase 7 (PK7), Plasmodium falciparum 3D7 (PF3D7_0213400) (Q7YTF7 1-343): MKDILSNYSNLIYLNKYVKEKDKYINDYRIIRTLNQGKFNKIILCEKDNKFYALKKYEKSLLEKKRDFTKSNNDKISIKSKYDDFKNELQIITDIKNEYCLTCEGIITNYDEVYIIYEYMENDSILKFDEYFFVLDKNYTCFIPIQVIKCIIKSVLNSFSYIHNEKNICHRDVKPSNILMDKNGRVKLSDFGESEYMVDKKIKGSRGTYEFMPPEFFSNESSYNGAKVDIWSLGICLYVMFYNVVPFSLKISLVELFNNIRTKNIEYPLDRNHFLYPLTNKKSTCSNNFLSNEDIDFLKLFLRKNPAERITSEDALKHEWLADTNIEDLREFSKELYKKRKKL
Assay [8] addresses Calcium-dependent protein kinase 4 (Plasmodium falciparum (isolate 3D7)) (UniProt Q8IBS5). The assay can be described thus: PfCDPK4 kinase inhibitors, biochemical, TCAMS library (AID 1159588; cut-off not given, nearly all actives have IC50 up to about 0.91 µM). As to conditions: recombinant PfCDPK4, Kinase-Glo ATP depletion luminescence.

Chain of L-lactate dehydrogenase (Plasmodium falciparum (isolate CDC / Honduras)) (Q27743 whole entry, looked up): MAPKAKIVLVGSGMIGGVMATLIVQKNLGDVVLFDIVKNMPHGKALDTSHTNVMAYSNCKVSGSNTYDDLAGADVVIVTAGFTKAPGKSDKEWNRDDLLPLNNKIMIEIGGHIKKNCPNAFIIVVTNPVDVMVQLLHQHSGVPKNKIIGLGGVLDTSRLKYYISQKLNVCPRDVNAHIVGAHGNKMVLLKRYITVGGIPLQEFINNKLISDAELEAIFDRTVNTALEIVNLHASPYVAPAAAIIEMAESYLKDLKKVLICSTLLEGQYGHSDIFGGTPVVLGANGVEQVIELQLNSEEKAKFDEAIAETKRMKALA
Chain of Calcium-dependent protein kinase 4 (Plasmodium falciparum (isolate 3D7)) (Q8IBS5 whole entry, looked up): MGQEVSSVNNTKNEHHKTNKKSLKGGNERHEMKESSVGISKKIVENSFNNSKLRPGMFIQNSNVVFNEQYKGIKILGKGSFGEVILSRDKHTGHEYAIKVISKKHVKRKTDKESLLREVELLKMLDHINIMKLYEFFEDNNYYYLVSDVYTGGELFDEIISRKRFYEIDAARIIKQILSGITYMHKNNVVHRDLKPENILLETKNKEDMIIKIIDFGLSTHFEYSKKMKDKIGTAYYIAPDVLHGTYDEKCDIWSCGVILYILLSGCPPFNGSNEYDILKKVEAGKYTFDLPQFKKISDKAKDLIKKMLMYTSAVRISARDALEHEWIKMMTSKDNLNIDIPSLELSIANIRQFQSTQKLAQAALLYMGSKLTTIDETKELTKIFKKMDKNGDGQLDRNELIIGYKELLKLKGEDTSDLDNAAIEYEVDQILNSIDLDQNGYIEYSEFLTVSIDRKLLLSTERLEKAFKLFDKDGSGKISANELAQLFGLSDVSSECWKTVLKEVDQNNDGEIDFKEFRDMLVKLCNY

For `Nc1ncc(-c2ccc3[nH]ccc3c2)c2ccc(-c3ccncc3)cc12`, the growth inhibition in assay [1] and in assay [4] was 100% (active) in each case. The values for the inhibition in assay [2] and in assay [3] were 42% and -6%, respectively. The outcome in assay [5], in assay [6], in assay [7] and in assay [8] was inactive.

With `CCOC(=O)NC1=NC(C)(C)N(OCCCOc2ccc(C)cc2C)C(NC(=O)OCC)=N1`, the growth inhibition in assay [1] is 98% (active); in assay [4], 95% (active). Besides, the inhibition in assay [2] was 63% (active); in assay [3], 7%. Besides, the outcome in assay [5], in assay [6], in assay [7] and in assay [8] was inactive.

With `Cc1c(C)n(C2CCCC2)c2ncnc(OC3CCN(CC(=O)NC4CC4)CC3)c12`, the growth inhibition is 92% (active) in assay [1] and 95% (active) in assay [4]. For the same compound, the values for the inhibition in assay [2] and in assay [3] were 13% and -4%, respectively. Also, the result in assay [5], in assay [6], in assay [7] and in assay [8] was inactive.

For the compound `CCCC(C)Nc1nc(C)cc(N[C@@H](Cc2ccccc2)C(=O)NCCOc2ccccc2)n1` (stereo not given in full), the growth inhibition is 68% (active) in assay [1] and 101% (active) in assay [4]. In addition, the values for the inhibition in assay [2] and in assay [3] were 10% and -1%, respectively. Also, the result in assay [5], in assay [6], in assay [7] and in assay [8] was inactive.

For the compound `COc1ccc(NC(=O)Nc2ccc(-c3ccccc3)cc2)cc1Cn1nc(Cl)c(N2CCCNCC2)cc1=O`, the results for the growth inhibition in assay [1] and in assay [4] were 84% (active) and 102% (active), respectively. For the same compound, the inhibition in assay [2] was 18%; in assay [3], 0%. Also, the result in assay [5], in assay [6], in assay [7] and in assay [8] was inactive.

Regarding `Cc1c(CNCCCNc2nc3ccccc3[nH]2)sc(C(F)F)c1Br`, the growth inhibition in assay [1] is 5%; in assay [4], 102% (active). In addition, the values for the inhibition in assay [2] and in assay [3] were 9% and 2%, respectively. Besides, the result in assay [5], in assay [6], in assay [7] and in assay [8] was inactive.

As for `N#Cc1ccc(CN2CCC(Oc3ccc(NC(=O)c4ccco4)cc3Cl)C2)cc1` (stereo not given), the growth inhibition in assay [1] and in assay [4] was 95% (active) throughout. Moreover, the inhibition in assay [2] was 13%; in assay [3] it was -2%. Moreover, the outcome in assay [5], in assay [6], in assay [7] and in assay [8] was inactive.

Take `COc1ccc(OC)c(-c2cccc(-c3cccc(NC(=O)c4ccc([N+](=O)[O-])o4)c3)n2)c1`: the growth inhibition in assay [1] was 97% (active); in assay [4], 98% (active). The inhibition in assay [2] is 75% (active); in assay [3] it was -7%. Also, the result in assay [5], in assay [6], in assay [7] and in assay [8] was inactive.

`Cc1cc(OC(C)C(=O)N2CCc3ccccc32)ccc1Cl` (stereo not given): the figures for the growth inhibition in assay [1] and in assay [4] were 54% (active) and 89% (active), respectively. The inhibition was 20% in assay [2] and 6% in assay [3]. The result in assay [5], in assay [6], in assay [7] and in assay [8] was inactive.

Turning to `CN1CCC(N2CCN(Cc3ccc(-c4cccc(-c5nc6ccccc6[nH]5)c4)cc3)CC2)CC1`, the figures for the growth inhibition in assay [1] and in assay [4] were 100% (active) and 99% (active), respectively. The inhibition in assay [2] is 48%; in assay [3], -1%. For the same compound, the result in assay [5], in assay [6], in assay [7] and in assay [8] was inactive.

`Oc1ccc(CCNc2nc(NCCOc3cccc4ccccc34)nc(N3CCNCC3)n2)cc1`: the figures for the growth inhibition in assay [1] and in assay [4] were 8% and 96% (active), respectively. In addition, the inhibition is 21% in assay [2] and 1% in assay [3]. Besides, the outcome in assay [5], in assay [6], in assay [7] and in assay [8] was inactive.

For `Fc1cccc(COc2ccc(-n3ccc4c(NCCCn5ccnc5)ncnc43)cc2Cl)n1`, the growth inhibition in assay [1] was 29%; in assay [4] it was 87% (active). Further, the figures for the inhibition in assay [2] and in assay [3] were 14% and -2%, respectively. Besides, the outcome in assay [5], in assay [6], in assay [7] and in assay [8] was inactive.

For the compound `Cn1cccc1C(=O)NCC(CCNc1cc(=O)c2ccccc2[nH]1)NCc1cc(Br)cc(Br)c1` (stereo not given), the growth inhibition was 52% (active) in assay [1] and 92% (active) in assay [4]. The figures for the inhibition in assay [2] and in assay [3] were -3% and -2%, respectively. For the same compound, the result in assay [5], in assay [6], in assay [7] and in assay [8] was inactive.

Regarding `CCCC(C)NC(=O)c1cnn(-c2ccc(C(C)(C)C)cc2)c1OCc1ccc(Br)cc1` (stereo not given), the growth inhibition in assay [1] is 64% (active); in assay [4] it was 84% (active). Besides, the inhibition in assay [2] was 17%; in assay [3], 0%. In addition, the outcome in assay [5], in assay [6], in assay [7] and in assay [8] was inactive.

For `Cc1ccc(C(=O)Nc2ccc(F)c(F)c2F)cc1S(=O)(=O)N1CCCCC1`, the growth inhibition was 69% (active) in assay [1] and 92% (active) in assay [4]. In addition, the inhibition in assay [2] was 3%; in assay [3] it was -8%. Further, the outcome in assay [5], in assay [6], in assay [7] and in assay [8] was inactive.

Consider `CCc1c(CCNCCc2cccc(CCNCCc3ccc(OC)c(OC)c3CC)c2)ccc(OC)c1OC`, for which the figures for the growth inhibition in assay [1] and in assay [4] were 67% (active) and 81% (active), respectively. For the same compound, the figures for the inhibition in assay [2] and in assay [3] were 100% (active) and -6%, respectively. In addition, the outcome in assay [5], in assay [6], in assay [7] and in assay [8] was inactive.

As to `COc1ccc2ncc(F)c(CCN3CCC(NCc4cc(OC)c5c(c4)OCCO5)CC3)c2n1`, the growth inhibition in assay [1] is 53% (active); in assay [4], 101% (active). The inhibition in assay [2] is -2%; in assay [3] it was -3%. Besides, the outcome in assay [5], in assay [6], in assay [7] and in assay [8] was inactive.

With `Cc1ccc(C2CCN(CCCCNC(=O)c3ccc(-c4ccc(C(F)(F)F)cc4)cc3)CC2)c(O)c1`, the growth inhibition in assay [1] was 49%; in assay [4] it was 100% (active). Further, the inhibition is 92% (active) in assay [2] and -2% in assay [3]. Moreover, the outcome in assay [5], in assay [6], in assay [7] and in assay [8] was inactive.

As for `COc1ccc(Nc2ncc3c(-c4cccc(NC(=O)c5ccccc5)c4)c[nH]c3n2)cc1OC`, the growth inhibition was 95% (active) in assay [1] and 101% (active) in assay [4]. Also, the inhibition in assay [2] was 54% (active); in assay [3] it was -7%. In addition, the result in assay [5], in assay [6], in assay [7] and in assay [8] was inactive.

Turning to `CN(C)c1ccc2c(c1)Sc1cc(N(C)C)ccc1N2C(=O)c1cccc(C(=O)O)c1`, the growth inhibition in assay [1] was 73% (active); in assay [4] it was 99% (active). The inhibition was 8% in assay [2] and -3% in assay [3]. Moreover, the outcome in assay [5], in assay [6], in assay [7] and in assay [8] was inactive.
